The record followed here is PubChem BioAssay (NCI).

The nature of the test: NCI Yeast Anticancer Drug Screen. Data for the cln2 rad14 strain (AID 165).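 Also: 0% = growth equal to vehicle treated cultures.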 The conditions noted are these: S. cerevisiae cln2 rad14 strain, active compounds read high. As to the method: Growth inhibition of yeast strains with defined genetic alterations is measured as a screen for potential anti-cancer activity. Selected strains with alterations in DNA damage repair or cell cycle control were exposed to compounds and growth inhibition was measured relative to vehicle treated controls. The strain used in this assay is cln2 rad14

Where [1] appears, read: at 5.0 µM (retest, dose inferred, filed as 0.5).
The mark [2] stands for this setting: at 50.0 µM (retest, dose inferred, filed as 5.0).

Compounds without any hit were thinned out: in the full panel of roughly 79,000, 15% have a hit. A number with no mark means an inactive call. The source made the active and inactive calls. Rule as the data show it: active = growth inhibition above about 70%; inactive = the rest.

With `C1C2OC2C2C1C1CC2C2OC12` (configuration not stated), the growth inhibition is 2% under setting [1], 2% under setting [2] and 19.4% (at 50.0 µM).

`CN(C)CC(CN(C)C)C(=O)c1ccc(Oc2ccccc2)cc1`: the growth inhibition runs as follows: under setting [1], 33%; under setting [2], 99% (active); (at 50.0 µM) 99.6% (active).

On to `Cn1c(C(C)(C)OC(=O)Oc2ccccc2)cnc1[N+](=O)[O-]`, for which the growth inhibition reads like this: under setting [1], 4%; under setting [2], 31%; (at 50.0 µM) 30.4%.

On to `CCOC(=O)C(C(=O)OCC)C1(c2ccccc2)OC(=O)c2ccccc21` (configuration not stated), for which the growth inhibition under setting [1] was -1%, the growth inhibition under setting [2] was 17% and the growth inhibition (at 50.0 µM) is 19.1%.

As to `CN(C)COC(=S)SCN(C)C`, the growth inhibition runs as follows: under setting [1], 93% (active); under setting [2], 99% (active); (at 50.0 µM) 52.9%.

On to `C/C=C(\C)C(=O)O[C@@H]1CC(C)(C)CC2C3=CCC4[C@]56CC[C@](O)(OC5)C(C)(C)C6CC[C@@]4(C)C3(C)CC[C@]21C(=O)O` (some centres not stated), for which the growth inhibition reads like this: under setting [1], 73% (active); under setting [2], 94% (active); (at 50.0 µM) 78.8% (active).

`CC(=Nc1ccc(N(C)C)cc1)c1ccccc1`: the growth inhibition is -26% under setting [1], 53% under setting [2] and 45.4% (at 50.0 µM).

Turning to `COC(=O)c1cc2c(c(C(=O)OC)c1O)C(=O)C=CC2=O`, the growth inhibition was 10% under setting [1], 95% (active) under setting [2] and 56.3% (at 50.0 µM).

Consider `Nc1ncnc2c1c(-c1ccccc1)cn2-c1ccc(Cl)cc1`, for which the growth inhibition reads like this: under setting [1], 0%; under setting [2], 17%; (at 50.0 µM) 42.8%.

As for `Clc1ccc(-c2nc3ccc(Cl)cc3[nH]2)cc1`, the growth inhibition is 0% under setting [1], 92% (active) under setting [2] and 84.3% (active) (at 50.0 µM).

For the compound `CC(C(O)c1ccccc1)C(O)(C(F)(F)F)C(F)(F)F` (configuration not stated), the growth inhibition reads like this: under setting [1], 1%; under setting [2], -4%; (at 50.0 µM) 15.5%.

Consider `CN(C)CCC(/C=C/c1ccccc1)=N\Nc1ccc(Cl)cc1Cl`, for which the growth inhibition was 66% under setting [1], 88% (active) under setting [2] and 98.7% (active) (at 50.0 µM).

In the case of `S=c1nc(N2CCCCC2)ss1`, the growth inhibition under setting [1] was 17%, the growth inhibition under setting [2] was 70% (active) and the growth inhibition (at 50.0 µM) is 57.9%.

Turning to `O=[N+]([O-])c1ccc(Cl)cc1C=NC12CC3CC(CC(C3)C1)C2`, the growth inhibition under setting [1] is 3%, the growth inhibition under setting [2] is 14% and the growth inhibition (at 50.0 µM) was 8.55%.
